Columns and labels:
[1] = target: Dual specificity protein kinase CLK3 (Homo sapiens) (UniProt P49761); conditions: at 1 µM;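 also: each value is the mean inhibition of CLK3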
[2] = target: Dual specificity tyrosine-phosphorylation-regulated kinase 1A (Homo sapiens) (UniProt Q13627); conditions: at 0.1 µM
[3] = target: Dual specificity tyrosine-phosphorylation-regulated kinase 1A (Homo sapiens) (UniProt Q13627); conditions: at 1 µM
[4] = target: Dual specificity tyrosine-phosphorylation-regulated kinase 1B (Homo sapiens) (UniProt Q9Y463); conditions: at 0.1 µM
[5] = target: Dual specificity tyrosine-phosphorylation-regulated kinase 1B (Homo sapiens) (UniProt Q9Y463); conditions: at 1 µM
[6] = target: T1, Dual specificity tyrosine-phosphorylation-regulated kinase 2 (Homo sapiens) (UniProt Q92630); conditions: at 0.1 µM
T1 sequence (whole entry): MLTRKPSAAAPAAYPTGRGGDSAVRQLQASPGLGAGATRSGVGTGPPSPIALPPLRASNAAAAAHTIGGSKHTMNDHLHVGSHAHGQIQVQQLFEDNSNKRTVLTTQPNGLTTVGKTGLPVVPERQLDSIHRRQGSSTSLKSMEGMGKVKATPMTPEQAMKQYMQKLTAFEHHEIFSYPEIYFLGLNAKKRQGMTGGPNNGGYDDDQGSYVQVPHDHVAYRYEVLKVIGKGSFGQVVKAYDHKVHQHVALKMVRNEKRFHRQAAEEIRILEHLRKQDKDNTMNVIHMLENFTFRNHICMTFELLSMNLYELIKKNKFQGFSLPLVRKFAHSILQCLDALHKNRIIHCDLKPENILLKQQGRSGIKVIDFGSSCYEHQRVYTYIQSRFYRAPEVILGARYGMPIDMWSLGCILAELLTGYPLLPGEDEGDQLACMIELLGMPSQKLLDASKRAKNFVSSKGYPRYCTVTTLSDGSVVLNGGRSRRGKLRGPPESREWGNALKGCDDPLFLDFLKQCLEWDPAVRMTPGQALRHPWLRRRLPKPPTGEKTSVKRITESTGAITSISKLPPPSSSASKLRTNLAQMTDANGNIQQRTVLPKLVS

[7] = target: T1, Dual specificity tyrosine-phosphorylation-regulated kinase 2 (Homo sapiens); conditions: at 1 µM
[8] = target: Glycogen synthase kinase-3 alpha (Homo sapiens) (UniProt P49840); conditions: at 0.1 µM
[9] = target: Glycogen synthase kinase-3 alpha (Homo sapiens) (UniProt P49840); conditions: at 1 µM
[10] = target: Glycogen synthase kinase-3 beta (Homo sapiens) (UniProt P49841); conditions: at 0.1 µM
[11] = target: Glycogen synthase kinase-3 beta (Homo sapiens) (UniProt P49841); conditions: at 1 µM
[12] = target: Homeodomain-interacting protein kinase 1 (Homo sapiens) (UniProt Q86Z02); conditions: at 0.1 µM
[13] = target: Homeodomain-interacting protein kinase 1 (Homo sapiens) (UniProt Q86Z02); conditions: at 1 µM
[14] = target: T2, Homeodomain-interacting protein kinase 4 (Homo sapiens) (UniProt Q8NE63); conditions: at 0.1 µM
T2 sequence (whole entry): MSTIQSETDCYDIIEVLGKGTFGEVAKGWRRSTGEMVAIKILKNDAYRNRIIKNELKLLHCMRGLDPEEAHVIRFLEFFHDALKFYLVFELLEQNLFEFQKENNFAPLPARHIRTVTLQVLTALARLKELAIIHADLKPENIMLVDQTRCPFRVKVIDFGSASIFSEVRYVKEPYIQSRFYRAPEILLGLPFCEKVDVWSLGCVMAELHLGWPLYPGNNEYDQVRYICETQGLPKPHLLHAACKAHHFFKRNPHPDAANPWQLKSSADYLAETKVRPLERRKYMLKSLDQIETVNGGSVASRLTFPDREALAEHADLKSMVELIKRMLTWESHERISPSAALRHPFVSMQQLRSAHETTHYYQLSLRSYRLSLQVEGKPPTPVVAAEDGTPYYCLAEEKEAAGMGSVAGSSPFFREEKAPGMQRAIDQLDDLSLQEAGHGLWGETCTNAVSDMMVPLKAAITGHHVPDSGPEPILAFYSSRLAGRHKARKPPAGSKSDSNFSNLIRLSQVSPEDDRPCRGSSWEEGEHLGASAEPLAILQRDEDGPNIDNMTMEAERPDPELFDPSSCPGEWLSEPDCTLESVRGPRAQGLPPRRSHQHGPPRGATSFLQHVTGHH

[15] = target: T2, Homeodomain-interacting protein kinase 4 (Homo sapiens); conditions: at 1 µM
[16] = target: Mitogen-activated protein kinase 9 (Homo sapiens) (UniProt P45984); conditions: at 0.1 µM
[17] = target: Mitogen-activated protein kinase 9 (Homo sapiens) (UniProt P45984); conditions: at 1 µM
[18] = target: Mitogen-activated protein kinase 1 (Homo sapiens) (UniProt P28482); conditions: at 0.1 µM
[19] = target: Mitogen-activated protein kinase 1 (Homo sapiens) (UniProt P28482); conditions: at 1 µM
[20] = target: Mitogen-activated protein kinase 3 (Homo sapiens) (UniProt P27361); conditions: at 0.1 µM;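 also: each value is a mean inhibition figure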
Mitogen-activated protein kinase 3 (Homo sapiens), sequence (P27361 whole entry): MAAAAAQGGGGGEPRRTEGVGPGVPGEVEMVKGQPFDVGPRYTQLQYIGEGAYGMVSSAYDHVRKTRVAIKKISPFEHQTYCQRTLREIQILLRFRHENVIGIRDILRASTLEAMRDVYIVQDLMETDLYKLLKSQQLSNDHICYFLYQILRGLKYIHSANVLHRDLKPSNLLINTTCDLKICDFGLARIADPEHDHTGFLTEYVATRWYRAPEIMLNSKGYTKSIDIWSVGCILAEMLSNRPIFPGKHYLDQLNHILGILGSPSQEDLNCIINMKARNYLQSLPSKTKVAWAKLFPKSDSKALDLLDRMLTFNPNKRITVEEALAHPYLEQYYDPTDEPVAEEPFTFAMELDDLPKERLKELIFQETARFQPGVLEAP

Homeodomain-interacting protein kinase 1 (Homo sapiens), sequence (Q86Z02 whole entry, looked up): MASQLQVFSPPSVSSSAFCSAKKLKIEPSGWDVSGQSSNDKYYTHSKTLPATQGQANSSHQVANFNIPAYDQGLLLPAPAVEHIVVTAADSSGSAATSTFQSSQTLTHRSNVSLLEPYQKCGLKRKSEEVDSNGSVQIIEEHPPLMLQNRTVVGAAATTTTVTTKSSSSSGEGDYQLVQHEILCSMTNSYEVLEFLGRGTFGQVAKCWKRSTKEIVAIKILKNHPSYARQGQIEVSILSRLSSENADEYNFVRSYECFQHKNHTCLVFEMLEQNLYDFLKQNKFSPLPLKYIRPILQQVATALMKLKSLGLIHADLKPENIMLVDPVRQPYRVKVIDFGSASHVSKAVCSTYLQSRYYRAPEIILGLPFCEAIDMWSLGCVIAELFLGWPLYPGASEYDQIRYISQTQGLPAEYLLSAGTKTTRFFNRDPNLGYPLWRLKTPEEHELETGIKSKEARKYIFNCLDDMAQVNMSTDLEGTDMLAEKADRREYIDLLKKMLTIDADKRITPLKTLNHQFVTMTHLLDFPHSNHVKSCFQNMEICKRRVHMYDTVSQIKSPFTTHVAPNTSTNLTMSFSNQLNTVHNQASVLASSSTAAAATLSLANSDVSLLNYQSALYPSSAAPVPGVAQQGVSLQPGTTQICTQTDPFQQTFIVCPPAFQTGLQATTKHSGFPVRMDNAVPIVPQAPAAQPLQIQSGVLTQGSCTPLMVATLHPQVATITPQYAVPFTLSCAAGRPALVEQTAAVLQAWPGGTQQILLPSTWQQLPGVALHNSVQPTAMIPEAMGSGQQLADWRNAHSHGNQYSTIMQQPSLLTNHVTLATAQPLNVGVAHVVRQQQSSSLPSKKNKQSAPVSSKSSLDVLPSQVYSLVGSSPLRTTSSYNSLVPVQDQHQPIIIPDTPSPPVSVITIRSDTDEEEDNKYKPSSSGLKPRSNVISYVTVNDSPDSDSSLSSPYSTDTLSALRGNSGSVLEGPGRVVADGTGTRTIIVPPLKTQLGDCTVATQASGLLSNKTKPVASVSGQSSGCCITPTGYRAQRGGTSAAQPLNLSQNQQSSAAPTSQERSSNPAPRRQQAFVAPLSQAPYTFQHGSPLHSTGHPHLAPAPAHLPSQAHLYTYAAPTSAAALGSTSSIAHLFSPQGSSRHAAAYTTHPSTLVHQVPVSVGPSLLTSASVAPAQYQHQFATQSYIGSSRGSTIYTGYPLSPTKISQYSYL
Mitogen-activated protein kinase 1 (Homo sapiens), sequence (P28482 whole entry): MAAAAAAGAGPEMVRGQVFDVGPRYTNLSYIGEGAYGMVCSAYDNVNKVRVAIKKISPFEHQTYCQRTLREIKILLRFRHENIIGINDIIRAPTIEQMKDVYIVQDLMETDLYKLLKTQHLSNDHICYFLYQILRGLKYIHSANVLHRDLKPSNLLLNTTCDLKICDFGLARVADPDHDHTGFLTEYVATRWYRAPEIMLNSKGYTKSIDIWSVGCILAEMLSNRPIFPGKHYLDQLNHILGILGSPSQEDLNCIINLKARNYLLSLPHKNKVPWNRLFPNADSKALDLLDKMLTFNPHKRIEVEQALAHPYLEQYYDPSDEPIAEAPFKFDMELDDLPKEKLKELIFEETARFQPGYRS
Mitogen-activated protein kinase 9 (Homo sapiens), sequence (P45984 whole entry, looked up): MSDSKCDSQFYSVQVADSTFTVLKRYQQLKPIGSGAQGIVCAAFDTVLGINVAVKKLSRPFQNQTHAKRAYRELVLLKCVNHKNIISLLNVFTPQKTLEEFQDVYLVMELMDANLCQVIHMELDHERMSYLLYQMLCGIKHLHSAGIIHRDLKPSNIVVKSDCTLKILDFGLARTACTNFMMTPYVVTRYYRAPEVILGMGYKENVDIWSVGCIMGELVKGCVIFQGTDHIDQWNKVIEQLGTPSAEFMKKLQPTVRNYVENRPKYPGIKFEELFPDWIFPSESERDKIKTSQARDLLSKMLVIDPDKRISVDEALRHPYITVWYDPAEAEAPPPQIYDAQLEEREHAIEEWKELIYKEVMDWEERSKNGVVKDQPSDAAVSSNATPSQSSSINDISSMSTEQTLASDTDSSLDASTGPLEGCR
Dual specificity protein kinase CLK3 (Homo sapiens), sequence (P49761 whole entry, looked up): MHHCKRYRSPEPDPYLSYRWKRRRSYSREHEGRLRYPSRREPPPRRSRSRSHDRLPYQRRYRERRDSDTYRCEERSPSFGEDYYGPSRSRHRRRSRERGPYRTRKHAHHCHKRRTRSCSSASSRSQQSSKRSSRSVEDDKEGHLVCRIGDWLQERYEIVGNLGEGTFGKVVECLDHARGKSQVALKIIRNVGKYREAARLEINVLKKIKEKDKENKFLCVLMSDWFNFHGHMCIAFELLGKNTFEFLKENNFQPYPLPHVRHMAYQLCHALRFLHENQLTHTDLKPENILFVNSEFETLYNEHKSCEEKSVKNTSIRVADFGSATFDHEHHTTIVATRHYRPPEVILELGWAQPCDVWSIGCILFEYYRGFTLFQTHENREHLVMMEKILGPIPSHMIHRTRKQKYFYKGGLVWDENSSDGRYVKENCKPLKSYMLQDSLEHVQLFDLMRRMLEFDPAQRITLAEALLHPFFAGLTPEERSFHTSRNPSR
Dual specificity tyrosine-phosphorylation-regulated kinase 1B (Homo sapiens), sequence (Q9Y463 whole entry, looked up): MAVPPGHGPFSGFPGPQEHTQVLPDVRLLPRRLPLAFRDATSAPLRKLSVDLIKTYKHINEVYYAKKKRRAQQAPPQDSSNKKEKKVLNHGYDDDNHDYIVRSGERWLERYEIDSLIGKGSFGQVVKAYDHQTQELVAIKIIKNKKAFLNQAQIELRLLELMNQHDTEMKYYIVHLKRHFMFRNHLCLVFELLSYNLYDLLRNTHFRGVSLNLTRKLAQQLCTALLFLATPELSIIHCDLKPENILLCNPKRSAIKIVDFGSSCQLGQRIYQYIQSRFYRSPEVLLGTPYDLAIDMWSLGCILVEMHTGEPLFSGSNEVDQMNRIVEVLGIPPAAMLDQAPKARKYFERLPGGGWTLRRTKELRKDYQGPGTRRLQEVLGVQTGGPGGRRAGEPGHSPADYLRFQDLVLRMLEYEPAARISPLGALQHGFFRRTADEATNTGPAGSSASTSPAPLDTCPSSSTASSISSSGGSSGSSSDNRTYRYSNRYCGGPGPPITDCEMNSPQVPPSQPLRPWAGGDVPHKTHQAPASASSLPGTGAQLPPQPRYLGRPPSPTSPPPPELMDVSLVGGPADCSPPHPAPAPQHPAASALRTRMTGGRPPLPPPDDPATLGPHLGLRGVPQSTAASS
Glycogen synthase kinase-3 alpha (Homo sapiens), sequence (P49840 2-483 limits assumed): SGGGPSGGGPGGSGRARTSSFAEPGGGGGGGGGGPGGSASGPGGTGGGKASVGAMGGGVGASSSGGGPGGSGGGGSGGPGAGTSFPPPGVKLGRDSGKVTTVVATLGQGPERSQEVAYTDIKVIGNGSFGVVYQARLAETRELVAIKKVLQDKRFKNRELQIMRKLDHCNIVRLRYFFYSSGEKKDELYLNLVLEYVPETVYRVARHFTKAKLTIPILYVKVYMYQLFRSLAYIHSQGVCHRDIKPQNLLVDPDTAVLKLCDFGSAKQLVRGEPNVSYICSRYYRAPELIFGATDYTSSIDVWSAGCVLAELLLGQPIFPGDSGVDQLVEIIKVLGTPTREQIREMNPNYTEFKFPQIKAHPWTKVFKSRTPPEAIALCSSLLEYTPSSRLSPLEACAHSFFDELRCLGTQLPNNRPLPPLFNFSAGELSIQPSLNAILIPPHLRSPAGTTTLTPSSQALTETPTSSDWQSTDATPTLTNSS
Glycogen synthase kinase-3 beta (Homo sapiens), sequence (P49841 whole entry, looked up): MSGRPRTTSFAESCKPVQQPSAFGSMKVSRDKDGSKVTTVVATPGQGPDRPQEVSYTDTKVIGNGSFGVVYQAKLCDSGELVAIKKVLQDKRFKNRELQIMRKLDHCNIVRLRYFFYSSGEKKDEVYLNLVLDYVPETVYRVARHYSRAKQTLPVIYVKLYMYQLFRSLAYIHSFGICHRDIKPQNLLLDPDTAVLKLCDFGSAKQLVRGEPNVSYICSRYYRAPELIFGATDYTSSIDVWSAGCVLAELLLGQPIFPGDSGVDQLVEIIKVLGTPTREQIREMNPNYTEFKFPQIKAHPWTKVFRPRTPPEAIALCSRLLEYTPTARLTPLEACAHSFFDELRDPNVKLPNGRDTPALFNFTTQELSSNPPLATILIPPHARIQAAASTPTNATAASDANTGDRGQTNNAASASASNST

Compound	inhibition [1] [%]	inhibition [2] [%]	inhibition [3] [%]	inhibition [4] [%]	inhibition [5] [%]	inhibition [6] [%]	inhibition [7] [%]	inhibition [8] [%]	inhibition [9] [%]	inhibition [10] [%]	inhibition [11] [%]	inhibition [12] [%]	inhibition [13] [%]	inhibition [14] [%]	inhibition [15] [%]	inhibition [16] [%]	inhibition [17] [%]	inhibition [18] [%]	inhibition [19] [%]	inhibition [20] [%]
O=C(Nc1n[nH]c2nnc(-c3cccnc3)cc12)C1CC1	1.3	73.8	93.2	69.1	81	20.6	75	80.5	82.4	80	81.5	33.6	74	0.58	8.84	0.33	1.3	0.58	2.75	0.53
CN(c1ccc(NC(=O)NCCN2CCOCC2)cc1)c1ccnc(Nc2ccc(CS(C)(=O)=O)cc2)n1	1.43	1.69	3.45	-0.71	2.44	1.44	3.05	4.05	8.02	4.49	5.02	2.62	5.06	6.23	31.9	1.5	3.59	5.07	8.36	4.06
CCS(=O)(=O)c1ccc(OC)c(Nc2ncc(-c3cccc(C(C)=O)c3)o2)c1	5.96	6.12	35.4	4.09	33.2	2.2	5.6	3.75	11.3	4.38	12.4	5.49	23	5.03	27.3	-1.02	1.43	4.9	3.99	2.3
NS(=O)(=O)c1ccc(N/N=C2\C(=O)Nc3cccc(CCc4ccncc4)c32)cc1	1.36	1.69	4.28	1.6	6.1	-0.67	-1.25	49.5	68	34.1	56.4	-0.6	2.62	0.72	1.64	-0.3	1.61	0.92	0.88	-0.55
Cc1c2ccc(N(C)c3ccnc(Nc4cccc(S(N)(=O)=O)c4)n3)cc2nn1C	1.11	-1.03	1.54	-3.31	-2.73	2.38	2.71	-0.44	6.37	-0.25	10.7	-4.42	-0.84	-0.24	10.6	3.51	7.66	4.96	5.77	5.75
COC(=O)Nc1nc2cc(Oc3ccc(NC(=O)Nc4ccccc4)cc3)ccc2[nH]1	2	0.64	2.92	-0.93	1.92	0.59	0.89	4.23	8.26	3.5	8.21	0.47	2.14	3.11	2.22	3.28	3	4.54	2.22	4.71
Cc1ccc(-c2cc3c(NC(=O)C4CC4)ncnc3o2)cc1	7.45	4.14	12.6	1.1	4.52	2.48	8.21	12.4	48.7	7.9	38.2	1.63	9.22	1.44	7.28	0.97	5.49	2.94	4.73	3
COc1cc(Nc2ncc(-c3ccccc3)o2)cc(OC)c1	1.09	3.59	6.1	-8.51	0.86	2.09	1.69	3.75	14.6	2.47	11.5	1.55	17.1	2.58	12.5	3.25	3.23	10.2	6.06	5.39
CN(C)CCNC(=O)Nc1ccc(N(C)c2ccnc(Nc3ccc(CS(C)(=O)=O)cc3)n2)cc1	2.89	2.86	5.24	1.37	1.57	2.66	4.33	1.56	4.32	0.61	4.47	0.8	4.6	0.19	3.28	4.37	5.22	5.77	4.8	2.98
CC(C)c1ccc(-c2cc(-c3c[nH]nc3-c3ccccn3)ccn2)cc1	0.76	0.59	2.33	0.57	1.3	0.98	0.3	0.61	2.95	-0.15	3.51	-2.26	0.99	0.13	3.76	0.51	2.5	-0.73	2.22	0.86
COc1ccc2ncn(-c3cc(O[C@H](C)c4ccccc4C(F)(F)F)c(C(N)=O)s3)c2c1	0.85	0.11	2.44	0.37	1.63	-0.29	1.33	-0.19	4.58	-0.14	4.75	-2.12	2.1	-0.89	3.28	0.32	-1.29	-1.88	-0.49	-0.86
CC1=C(C(=O)Nc2ccc3[nH]nc(C)c3c2)C(c2ccc(C(F)(F)F)cc2)CC(=O)N1 (stereo not given)	14.1	2.93	7.46	1.73	4.23	2.28	3.97	6.5	10.8	6.08	10.3	3.11	7.43	3.59	7.18	2.4	3.81	6.06	35.1	3.88
NC(=O)c1ccc2c(-c3ccnc(NCCCO)n3)c(-c3ccc(F)cc3)nn2c1	2.71	7.25	8.12	5.14	5.25	3.28	5.26	3.74	19.6	7.03	41.3	1.65	4.85	5.71	7.94	38	82.2	1.98	14.9	4.06

Reference: ChEMBL document CHEMBL1961873, “Compounds: GSK PKIS; Assays: Nanosyn kinase panel” (2012)
